This excerpt belongs to a sample that is enriched for hits.
TbPYK inhibitor: qHTS of Trypanosoma Brucei Inhibitors; TbPYK enzyme, Kinase-Glo Plus ATP luminescence, 45 min; Potency, µM (titrated, usually from 76.8 µM), most hits filed as inhibitors; 410,000 tested, 0.12% active; also: nearly all actives have a fitted effect of over 50% in size
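Assay buffer: 50 mM TEA pH 7.2, 100 mM KCl, 10 mM MgCl2, 0.05% BSA, 0.01% Tween-20. Pyruvate kinase from T. brucei plus substrate met compound, then ADP (130 uM final). Luminescence was read post 45 min RT.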
Sm TGR inh: qHTS Assay for the Inhibitors of Schistosoma Mansoni Peroxiredoxins; Schistosoma mansoni thioredoxin glutathione reductase (TGR), Q962Y6; purified TGR, DTNB reduction, TNB absorbance 405 nm; Potency, µM (top dose mostly 114 µM), most hits filed as inhibitors; 360,000 tested, 3% active; AID 485364, 2010; also: nearly all actives have a fitted effect of over 60% in size
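First, TGR (20 nM dispensed) and NADPH were mixed with compound. Second, a 15 min room-temperature incubation followed. Third, further NADPH and then DTNB were added to start the reaction. Finally, TNB absorbance was monitored kinetically.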
Shiga inhibitor: A qHTS for Small Molecule Inhibitors of Shiga Toxin. 290,000 tested, 9.2% active. Vero cells, Shiga toxin protein synthesis inhibition reporter. inhibition, % at 38.7 µM; in the data active = inhibition mostly above about 28%, no sharp cut-off; inactive = mostly below about 43%
Cycloheximide cs: Cycloheximide Counterscreen for Small Molecule Inhibitors of Shiga Toxin; cell reporter, cycloheximide protein synthesis inhibition counterscreen; 300,000 tested, 12% active; max response, %; in the data active = max response mostly above about 13%, no sharp cut-off; inactive = mostly below about 14%; also: read at 38.3 µM for the half of the compounds with a filed dose
LmPK inhibitor: qHTS Assay for Inhibitors of Leishmania Mexicana Pyruvate Kinase (LmPK). Q27686. purified LmPK, Kinase-Glo ATP luminescence, 1 h. Potency, µM (doses to about 57.5 µM), most hits filed as inhibitors. 290,000 tested, 0.37% active. AID 1721, 2009
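Screened at intermediate enzyme activity to detect both inhibitors and activators: LmPK at 0.1 nM, with a 0.5 nM enzyme column as activation reference. PEP 0.5 mM, ADP 0.1 mM; ATP detected by luminescence after 1 h.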
FBPA Giardia inh: qHTS Assay for Inhibitors of Fructose-1,6-bisphosphate Aldolase from Giardia Lamblia | A8B2U2 | purified Giardia FBPA | Potency, µM (doses to about 59.6 µM), hits mostly inhibitors | 290,000 tested, 0.71% active; also: nearly all actives have a fitted effect of over 55% in size
Target sequence (A8B2U2 whole entry, looked up): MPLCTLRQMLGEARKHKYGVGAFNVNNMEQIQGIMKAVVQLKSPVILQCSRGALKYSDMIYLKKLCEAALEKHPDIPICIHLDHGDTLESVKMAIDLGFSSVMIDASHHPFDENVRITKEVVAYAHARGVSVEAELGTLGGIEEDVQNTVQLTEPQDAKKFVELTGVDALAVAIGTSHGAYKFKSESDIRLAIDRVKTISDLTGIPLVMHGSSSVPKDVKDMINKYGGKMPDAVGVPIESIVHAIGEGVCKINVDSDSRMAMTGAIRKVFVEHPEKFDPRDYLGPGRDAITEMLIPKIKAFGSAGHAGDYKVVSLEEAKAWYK
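Giardia FBPA (40 nM reagent) was preincubated 10 min at RT with compound (up to 57.5 uM final), then substrate plus GAPDH/TPI/NAD/arsenate coupling system with diaphorase/resazurin was added; resorufin fluorescence (525/598 nm) was read after 20 min.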
A number is an active result. Unless noted, calls follow the shape of the dose curve; as a rule, active = well fitted curve in the direction sought with a large enough effect; inconclusive = small, poorly fitted or top-dose-only effect, or another doubt; inactive = no such curve, though single readings can be large; an effect the other way counts as inactive or inconclusive.

How did COc1cc(OC)cc(-c2nc3ccccc3s2)c1 do in these assays?
TbPYK inhibitor: inactive; Sm TGR inh: inactive; Shiga inhibitor: 72.1; Cycloheximide cs: 46.1; LmPK inhibitor: inconclusive; FBPA Giardia inh: inactive

How did Cc1ccc(C(C)C)c(OC(C)C(=O)NCC2(N(C)C)CCCCC2)c1 (stereo not drawn) do in these assays?
TbPYK inhibitor: inactive; Sm TGR inh: inactive

How did Cc1oc(-c2ccc(Cl)cc2)nc1CS(=O)CC(=O)NC1CC1 (stereo not drawn) do in these assays?
TbPYK inhibitor: inactive; Sm TGR inh: 16µM; Shiga inhibitor: inactive; Cycloheximide cs: inactive; LmPK inhibitor: inactive

How did C[C@@H](NC(=O)[C@@H]1Cc2ccccc2CN1)C(=O)Nc1ccc2c(c1)OCO2 do in these assays?
TbPYK inhibitor: inactive; Sm TGR inh: inactive; Shiga inhibitor: inactive; Cycloheximide cs: 17; LmPK inhibitor: inactive; FBPA Giardia inh: inactive

What do the screens show for `Cc1c(N=Cc2nc3ccccc3[nH]2)c(=O)n(-c2ccccc2)n1C`?
TbPYK inhibitor: inactive; Sm TGR inh: inactive; Shiga inhibitor: 90; Cycloheximide cs: 46; LmPK inhibitor: inactive; FBPA Giardia inh: inactive

What do the screens show for `COc1ccc(C(=O)N2[C@@H](C(C)C)COc3cc(Br)ccc3S2(=O)=O)cc1`?
TbPYK inhibitor: inactive

How did COc1cccc2c1OC(=O)CC2c1ccccc1C (stereo not drawn) do in these assays?
Shiga inhibitor: inactive; Cycloheximide cs: inactive; FBPA Giardia inh: inactive

Results for O=P1(O)C=C(c2ccccc2)OC(c2ccccc2)=C1 ?
TbPYK inhibitor: inactive; Sm TGR inh: inactive; Shiga inhibitor: 145.5; Cycloheximide cs: 67.2; LmPK inhibitor: inactive; FBPA Giardia inh: inconclusive

What do the screens show for `O=C(CC(c1ccccc1)C1CCCCC1=O)c1ccccc1` (stereo not drawn)?
TbPYK inhibitor: inactive

What do the screens show for `COc1cccc(OC)c1C(=O)Nc1cccc(C(C)=O)c1`?
TbPYK inhibitor: inactive; Sm TGR inh: inactive; Shiga inhibitor: inactive; Cycloheximide cs: inactive; LmPK inhibitor: inactive; FBPA Giardia inh: inactive

Results for c1ccc(-c2nnc(CSc3nncs3)o2)cc1 ?
TbPYK inhibitor: inactive; Sm TGR inh: inactive; Shiga inhibitor: 63; Cycloheximide cs: 46; LmPK inhibitor: inactive; FBPA Giardia inh: inactive

How did O=C1C2=C(CCCC2)C(=O)N1c1cccc(OCCBr)c1 do in these assays?
TbPYK inhibitor: inactive; Sm TGR inh: 45µM; Shiga inhibitor: inactive; Cycloheximide cs: inactive; LmPK inhibitor: inactive; FBPA Giardia inh: inactive

Results for O=C(c1cc(-c2ccco2)on1)N1CCOCC1 ?
TbPYK inhibitor: inactive; Sm TGR inh: inactive; Shiga inhibitor: 47.4; Cycloheximide cs: 27.4; LmPK inhibitor: inactive; FBPA Giardia inh: inactive

How did Cc1ccc(OCC(=O)Nc2ccc(Cl)cc2)c([N+](=O)[O-])n1 do in these assays?
TbPYK inhibitor: inactive; Sm TGR inh: inactive

How did CCOC(=O)C1CCCN(C2=NC(=O)/C(=C/c3ccc(N(C)C)cc3)S2)C1 (stereo not drawn) do in these assays?
TbPYK inhibitor: inactive; Sm TGR inh: inactive; Shiga inhibitor: 33.4; Cycloheximide cs: 25.7; LmPK inhibitor: inactive; FBPA Giardia inh: inactive

Results for CCOc1cc(CNC(=O)c2ccc3c(c2)N(C)C(=O)C2CCCCN32)ccc1OC (stereo not drawn) ?
TbPYK inhibitor: inactive; Sm TGR inh: inactive

How did COC(=O)c1cccc(NC(=O)c2cccnc2)c1 do in these assays?
TbPYK inhibitor: inactive; Sm TGR inh: inactive; Shiga inhibitor: inactive; Cycloheximide cs: inactive; LmPK inhibitor: inactive

How did CC(Sc1nnc(-c2ccccc2F)n1C)C(=O)NC1CCCCC1 (stereo not drawn) do in these assays?
TbPYK inhibitor: inactive; Sm TGR inh: inactive

How did COc1ccc(/C=N/Nc2cc(C)nc3ccccc23)cc1 do in these assays?
TbPYK inhibitor: inactive; Sm TGR inh: inactive; Shiga inhibitor: inactive; Cycloheximide cs: inactive; LmPK inhibitor: inactive; FBPA Giardia inh: inactive

Results for O=C(NCC#CCOCc1ccccc1)c1ccccc1 ?
TbPYK inhibitor: inactive; Sm TGR inh: 7.08µM; Shiga inhibitor: inactive; Cycloheximide cs: inactive; LmPK inhibitor: inactive; FBPA Giardia inh: inactive

How did Fc1cccc(F)c1CSc1nc2ccccc2[nH]1 do in these assays?
TbPYK inhibitor: inactive; Sm TGR inh: inactive; Shiga inhibitor: 110.8; Cycloheximide cs: 36.5; LmPK inhibitor: inactive; FBPA Giardia inh: inactive

What do the screens show for `COc1ccc(Cc2nc3ccc(C(=O)N(C)CC4COCCO4)cc3o2)cc1` (stereo not drawn)?
TbPYK inhibitor: inactive; Sm TGR inh: inactive; Shiga inhibitor: 72; Cycloheximide cs: 39; LmPK inhibitor: inactive; FBPA Giardia inh: inactive

What do the screens show for `CCc1c(C2(O)CCCCC2)[nH]c2ncccc12`?
TbPYK inhibitor: inactive; Sm TGR inh: inactive

Results for O=C(O)c1ccccc1C(=O)Nc1ccc(-c2csc(-c3ccccc3)n2)cc1 ?
TbPYK inhibitor: inactive; Sm TGR inh: inactive; Shiga inhibitor: 73; Cycloheximide cs: 54; LmPK inhibitor: inactive; FBPA Giardia inh: inactive

How did COc1ccc(C(=O)N/N=C/c2ccc3cccc(O)c3n2)cc1 do in these assays?
TbPYK inhibitor: inactive; Sm TGR inh: inactive; Shiga inhibitor: inactive; Cycloheximide cs: inactive; LmPK inhibitor: inactive; FBPA Giardia inh: inactive

Results for CCOC(=O)c1sc(Nc2ccc(F)cc2)nc1C ?
TbPYK inhibitor: inactive; Sm TGR inh: inactive; Shiga inhibitor: 80; Cycloheximide cs: 28; LmPK inhibitor: inactive; FBPA Giardia inh: inactive

How did CCOC(=O)/C(C#N)=C1/C=CN(c2ccccc2)C=N1 do in these assays?
TbPYK inhibitor: inactive; Sm TGR inh: inactive; Shiga inhibitor: inactive; Cycloheximide cs: inactive; LmPK inhibitor: inactive; FBPA Giardia inh: inactive

How did O=C(Cc1ccccc1)N/N=C/C=C/c1cccc([N+](=O)[O-])c1 do in these assays?
TbPYK inhibitor: inactive; Sm TGR inh: inactive; Shiga inhibitor: inactive; Cycloheximide cs: inactive; LmPK inhibitor: inactive; FBPA Giardia inh: inactive

What do the screens show for `CC(C)C[C@H]1C(=O)N2CCCC2[C@]2(O)O[C@](NC(=O)[C@@H]3C=C4c5cccc6[nH]c(Br)c(c56)C[C@H]4N(C)C3)(C(C)C)C(=O)N12` (stereo partly drawn)?
TbPYK inhibitor: inactive; FBPA Giardia inh: inactive

How did O=C1NC2(CCCCC2)OC12CCCCC2 do in these assays?
TbPYK inhibitor: inactive

Results for COc1nc(Nc2ccc(C(C)=O)cc2)nc(OC)n1 ?
TbPYK inhibitor: inactive; Sm TGR inh: inactive; Shiga inhibitor: 52.8; Cycloheximide cs: 18.0; LmPK inhibitor: inactive; FBPA Giardia inh: inactive

High-throughput results deposited in PubChem by National Center for Advancing Translational Sciences (NCATS).
